Screening data as filed in PubChem BioAssay.
This is a sample that favours compounds with a hit; in the whole collection about 1.8% have one here.
PAX8 reporter – inhibitors of PAX8 transcriptional activity in RMG-I cells | RMG-I TPO-luciferase reporter, SteadyGlo, 24 h | AID 652154 | hit rate 1.2% among 360,000 | inhibition, % at 12.6 µM;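 active = mean replicate inhibition at least 60% with every replicate also reaching 60%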;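 note: luciferase light reporting Pax8 driven TPO promoter activity; plate controls were median of neutral control wells for no effect and mitoxantrone controls for full effect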
CFTR F508del cor – CFTR F508del correction in bronchial cells; CFBE cells, YFP halide quenching; stimulated with forskolin plus potentiator P3; % fluorescence drop versus neutral controls; activity (quench increase), % at 7.58 µM; hit rate 0.36% among 350,000; AID 720511;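 active = mean added fluorescence quench of at least 8% versus neutral control, with both replicates also reaching 8%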;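 note: cells transiently co-express mutant CFTR-F508del with the halide-sensitive YFP; corrector assay measuring rescue of mutant channel to the surface after 24 h compound exposure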
LGR2 antag – inhibitors of bursicon-induced Drosophila LGR2 receptor cAMP signaling; hit rate 0.35% among 380,000; inhibition, % at 9.99 µM; HEK293 LGR2, CRE-luciferase, bursicon-stimulated, 4 h;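 active = drop in luminescence signal, shown as inhibition above about 50% in the replicate tests, limit read from the data, passing the limit was not always enough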;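 note: agonist challenge used bursicon conditioned medium at about half maximal strength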
EWS-Fli inh – blocks EWS/Fli oncoprotein-driven transcription; A673 NR0B1-luciferase reporter, viability-normalised; inhibition, % at 12.6 µM; hit rate 0.67% among 350,000;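 active = mean inhibition of at least 50% after viability correction, with every replicate also passing that limit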;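 note: firefly luciferase signal divided by Alamar Blue viability fluorescence both relative to DMSO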
* marks the source's active call; other numbers are inactive results; ! = a repeat was not active.

Results for COc1ccc(C(=O)CCC(=O)NCCc2c[nH]c3ccccc23)cc1 ?
PAX8 reporter: 14; CFTR F508del cor: 0; LGR2 antag: 2; EWS-Fli inh: 24

What do the screens show for `COc1ccc(/C=N/NC(=S)Nc2ccccc2[N+](=O)[O-])cc1O`?
PAX8 reporter: -25; CFTR F508del cor: 8.8*; LGR2 antag: 38; EWS-Fli inh: -14

What do the screens show for `COc1ccc2c3c(n(C)c2c1)[C@@H](CO)N(C(=O)C1CCCCC1)CC31CCN(C)CC1`?
CFTR F508del cor: 1; LGR2 antag: 12; EWS-Fli inh: 7

Results for CCCC#Cc1ccc2c(c1)O[C@H](CN(C)C(=O)C1CCC1)[C@@H](C)CN([C@H](C)CO)S2(=O)=O ?
CFTR F508del cor: 2; LGR2 antag: 1; EWS-Fli inh: 23

What do the screens show for `Cc1cccc(S(=O)(=O)N2C[C@H]3[C@@H](c4ccccc42)[C@H](CO)N3CC2CCCC2)c1`?
PAX8 reporter: 18; CFTR F508del cor: 14*; LGR2 antag: 15; EWS-Fli inh: 0

Results for Cn1cc(S(=O)(=O)N2CCCC2)cc1C(=O)N1CCN(c2cccc(Cl)c2)CC1 ?
PAX8 reporter: 12; CFTR F508del cor: -2; LGR2 antag: 8; EWS-Fli inh: 4

What do the screens show for `C[C@@H]1CCCCO[C@H](CN(C)CC2CCCCC2)[C@H](C)CN([C@@H](C)CO)C(=O)c2cc(NS(=O)(=O)c3ccc(Cl)cc3)ccc2O1`?
PAX8 reporter: 104*; CFTR F508del cor: 2; LGR2 antag: -3; EWS-Fli inh: 65*

Results for COc1ccc(C(=O)C[n+]2cc(-c3ccc(OC)cc3)n3c2CCCC3)cc1 ?
PAX8 reporter: 72*!; CFTR F508del cor: 0; LGR2 antag: 35; EWS-Fli inh: 19

What do the screens show for `O=C(/C=C/c1ccccc1)Nc1cc(NC(=O)/C=C/c2ccccc2)cc(C(=O)O)c1`?
PAX8 reporter: 14; CFTR F508del cor: 6; LGR2 antag: 30; EWS-Fli inh: 25

How did Cc1nc2c(=O)n(C)c(=O)n(C)c2nc1Cl do in these assays?
PAX8 reporter: 111*; LGR2 antag: -23; EWS-Fli inh: 59*

What do the screens show for `O=C(Nc1ccc(Cc2ccncc2)cc1)c1ccco1`?
LGR2 antag: -44

How did Cc1noc(C)c1NC(=O)N(C)C[C@@H]1OCCCC[C@@H](C)Oc2ccc(NC(=O)Nc3ccccc3)cc2C(=O)N([C@@H](C)CO)C[C@H]1C do in these assays?
PAX8 reporter: -17; CFTR F508del cor: -1; LGR2 antag: 7; EWS-Fli inh: 1

What do the screens show for `COc1ccc(S(=O)(=O)N(C)C[C@@H]2OCCCC[C@H](C)Oc3ccc(NC(=O)Nc4ccc(C(F)(F)F)cc4)cc3C(=O)N([C@H](C)CO)C[C@H]2C)cc1`?
PAX8 reporter: 79*!; CFTR F508del cor: -8; LGR2 antag: 2; EWS-Fli inh: 18

How did COc1ccc2nc3n(c(=O)c2c1)-c1cc2ccccc2cc1C(=O)NC3Cc1ccc(O)cc1 (configuration not stated) do in these assays?
PAX8 reporter: 51; CFTR F508del cor: 2; LGR2 antag: -12; EWS-Fli inh: 43

Results for COCCNC(=O)c1cc2c(c(-c3cccc(-c4cccc(OC)c4)c3)n1)[C@H](CCO)N(S(=O)C(C)(C)C)C2 (some centres not stated) ?
PAX8 reporter: 11; CFTR F508del cor: -2; LGR2 antag: 13; EWS-Fli inh: 8

What do the screens show for `CC1=NNC(=O)/C1=C\c1cn(-c2ccccc2)nc1-c1ccccc1`?
PAX8 reporter: 33; CFTR F508del cor: -4; LGR2 antag: 106*; EWS-Fli inh: 82*

How did C#CCNC(=O)C1=C[C@@H](c2ccc3c(c2)OCO3)C[C@@H](OCc2ccc(CO)cc2)O1 do in these assays?
PAX8 reporter: 32; CFTR F508del cor: 2; LGR2 antag: -5; EWS-Fli inh: 1

How did CCCCN1C(=N)N([C@@H](CN2CCC[C@H]2CN2C(N)=NC[C@@H]2Cc2ccccc2)C(C)C)C[C@H]1Cc1ccccc1 do in these assays?
PAX8 reporter: 63*; CFTR F508del cor: -1; LGR2 antag: -4; EWS-Fli inh: 7

Results for C[C@H](CO)N1C[C@H](C)[C@H](CN(C)C(=O)Nc2ccc(F)cc2)OCCCC[C@H](C)Oc2ccc(NC(=O)Nc3ccc(F)cc3)cc2C1=O ?
PAX8 reporter: 19; CFTR F508del cor: 1; LGR2 antag: 53*; EWS-Fli inh: -7

What do the screens show for `Cc1ccc(S(=O)(=O)N(C)C[C@H]2Oc3c(NC(=O)Nc4ccc(F)cc4)cccc3C(=O)N([C@@H](C)CO)C[C@@H]2C)cc1`?
PAX8 reporter: -1; CFTR F508del cor: 0; LGR2 antag: -1; EWS-Fli inh: 5

What do the screens show for `O=C(Nc1ccc2nc3n(c(=O)c2c1)CCCCC3)c1c(F)ccc([N+](=O)[O-])c1F`?
PAX8 reporter: 72*; CFTR F508del cor: -1; LGR2 antag: 0

Results for Cc1cc2c(Nc3ccccc3O)ncnc2s1 ?
PAX8 reporter: 12; CFTR F508del cor: -2; LGR2 antag: 9; EWS-Fli inh: -1
